Source: PubChem BioAssay
Calls of active or inactive are those of the source.

Key:
[1] = small molecules captured by biotinylated probe aFSTL3 – biochemical, small-molecule microarray, fluorescence 635/667, stem cell growth factor project, primary screen (AID 1064); details: higher = more signal;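 also: measures binding of the biotinylated anti-FSTL3 antibody to printed compounds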
[2] = binders from COS7 lysate, DM2A8 probe, primary screen, torsin A project, cell lysate, small-molecule microarray, fluorescence 635/667 (AID 1065); details: higher = more signal, COS7 lysate expressing mutant human TOR1A
[3] = small molecules captured by biotinylated probe aFGF2 – biochemical, small-molecule microarray, fluorescence 635/667, stem cell growth factor project, primary screen (AID 1067); details: higher = more signal;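 also: measures binding of biotinylated aFGF2 protein to printed compounds on slides; z-score merges feature fluorescence and signal-to-noise across triplicate slides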
[4] = small molecules captured by biotinylated probe aFGF10 – biochemical, small-molecule microarray, fluorescence 635/667, stem cell growth factor project, primary screen (AID 1071); details: higher = more signal;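 also: score merges 667 nm spot intensity and signal to noise from triplicate slides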
[5] = biological target: Neurogenic locus notch homolog protein 2 (Homo sapiens) (UniProt Q04721); assay: small molecules binding Notch2 protein – biochemical, small-molecule microarray, 635 nm fluorescence, stem cell growth factors, primary screen (AID 1073); details: higher = more signal
[6] = biological target: Pro-neuregulin-1, membrane-bound isoform (Homo sapiens) (UniProt Q02297); assay: small molecules binding neuregulin-1 protein – biochemical, small-molecule microarray, fluorescence 635/667, psychiatric disease protein project, primary screen (AID 1075); details: NRG1 binding, 635 nm fluorescence, higher = more signal;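 also: score combines 667 nm spot fluorescence with signal to noise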
[7] = tested on: Neuregulin-1 EGF-like domain; assay: small molecules binding NRG1 EGF domain – biochemical, small-molecule microarray, 635 nm fluorescence, primary screen (AID 1081); details: higher = more signal;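 also: binding of the protein to compounds printed on small-molecule microarray slides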
[8] = FRG1 expression reporter modulators in myotubes – cell-based, C2C12 myotubes, firefly/Renilla luciferase, luminescence, FRG1 inhibition for FSHD, primary screen (AID 1084); details: FRG1 promoter luciferase, higher = more signal, called active from +8 up or from −8 down
[9] = small molecules captured by biotinylated probe aFST – biochemical, small-molecule microarray, fluorescence 635/667, stem cell growth factor project, primary screen (AID 1086); details: higher = more signal;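 also: score merges 667 nm fluorescence with signal-to-noise of each printed compound spot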
[10] = binders of probe aHhip on microarray, primary screen, stem cell growth factor project, biochemical, small-molecule microarray, fluorescence 635/667 (AID 1087); details: higher = more signal;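 also: score merges spot fluorescence at 667nm with spot signal to noise ratio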

Sequence of Neurogenic locus notch homolog protein 2 (Homo sapiens) (Q04721 whole entry, looked up, canonical isoform): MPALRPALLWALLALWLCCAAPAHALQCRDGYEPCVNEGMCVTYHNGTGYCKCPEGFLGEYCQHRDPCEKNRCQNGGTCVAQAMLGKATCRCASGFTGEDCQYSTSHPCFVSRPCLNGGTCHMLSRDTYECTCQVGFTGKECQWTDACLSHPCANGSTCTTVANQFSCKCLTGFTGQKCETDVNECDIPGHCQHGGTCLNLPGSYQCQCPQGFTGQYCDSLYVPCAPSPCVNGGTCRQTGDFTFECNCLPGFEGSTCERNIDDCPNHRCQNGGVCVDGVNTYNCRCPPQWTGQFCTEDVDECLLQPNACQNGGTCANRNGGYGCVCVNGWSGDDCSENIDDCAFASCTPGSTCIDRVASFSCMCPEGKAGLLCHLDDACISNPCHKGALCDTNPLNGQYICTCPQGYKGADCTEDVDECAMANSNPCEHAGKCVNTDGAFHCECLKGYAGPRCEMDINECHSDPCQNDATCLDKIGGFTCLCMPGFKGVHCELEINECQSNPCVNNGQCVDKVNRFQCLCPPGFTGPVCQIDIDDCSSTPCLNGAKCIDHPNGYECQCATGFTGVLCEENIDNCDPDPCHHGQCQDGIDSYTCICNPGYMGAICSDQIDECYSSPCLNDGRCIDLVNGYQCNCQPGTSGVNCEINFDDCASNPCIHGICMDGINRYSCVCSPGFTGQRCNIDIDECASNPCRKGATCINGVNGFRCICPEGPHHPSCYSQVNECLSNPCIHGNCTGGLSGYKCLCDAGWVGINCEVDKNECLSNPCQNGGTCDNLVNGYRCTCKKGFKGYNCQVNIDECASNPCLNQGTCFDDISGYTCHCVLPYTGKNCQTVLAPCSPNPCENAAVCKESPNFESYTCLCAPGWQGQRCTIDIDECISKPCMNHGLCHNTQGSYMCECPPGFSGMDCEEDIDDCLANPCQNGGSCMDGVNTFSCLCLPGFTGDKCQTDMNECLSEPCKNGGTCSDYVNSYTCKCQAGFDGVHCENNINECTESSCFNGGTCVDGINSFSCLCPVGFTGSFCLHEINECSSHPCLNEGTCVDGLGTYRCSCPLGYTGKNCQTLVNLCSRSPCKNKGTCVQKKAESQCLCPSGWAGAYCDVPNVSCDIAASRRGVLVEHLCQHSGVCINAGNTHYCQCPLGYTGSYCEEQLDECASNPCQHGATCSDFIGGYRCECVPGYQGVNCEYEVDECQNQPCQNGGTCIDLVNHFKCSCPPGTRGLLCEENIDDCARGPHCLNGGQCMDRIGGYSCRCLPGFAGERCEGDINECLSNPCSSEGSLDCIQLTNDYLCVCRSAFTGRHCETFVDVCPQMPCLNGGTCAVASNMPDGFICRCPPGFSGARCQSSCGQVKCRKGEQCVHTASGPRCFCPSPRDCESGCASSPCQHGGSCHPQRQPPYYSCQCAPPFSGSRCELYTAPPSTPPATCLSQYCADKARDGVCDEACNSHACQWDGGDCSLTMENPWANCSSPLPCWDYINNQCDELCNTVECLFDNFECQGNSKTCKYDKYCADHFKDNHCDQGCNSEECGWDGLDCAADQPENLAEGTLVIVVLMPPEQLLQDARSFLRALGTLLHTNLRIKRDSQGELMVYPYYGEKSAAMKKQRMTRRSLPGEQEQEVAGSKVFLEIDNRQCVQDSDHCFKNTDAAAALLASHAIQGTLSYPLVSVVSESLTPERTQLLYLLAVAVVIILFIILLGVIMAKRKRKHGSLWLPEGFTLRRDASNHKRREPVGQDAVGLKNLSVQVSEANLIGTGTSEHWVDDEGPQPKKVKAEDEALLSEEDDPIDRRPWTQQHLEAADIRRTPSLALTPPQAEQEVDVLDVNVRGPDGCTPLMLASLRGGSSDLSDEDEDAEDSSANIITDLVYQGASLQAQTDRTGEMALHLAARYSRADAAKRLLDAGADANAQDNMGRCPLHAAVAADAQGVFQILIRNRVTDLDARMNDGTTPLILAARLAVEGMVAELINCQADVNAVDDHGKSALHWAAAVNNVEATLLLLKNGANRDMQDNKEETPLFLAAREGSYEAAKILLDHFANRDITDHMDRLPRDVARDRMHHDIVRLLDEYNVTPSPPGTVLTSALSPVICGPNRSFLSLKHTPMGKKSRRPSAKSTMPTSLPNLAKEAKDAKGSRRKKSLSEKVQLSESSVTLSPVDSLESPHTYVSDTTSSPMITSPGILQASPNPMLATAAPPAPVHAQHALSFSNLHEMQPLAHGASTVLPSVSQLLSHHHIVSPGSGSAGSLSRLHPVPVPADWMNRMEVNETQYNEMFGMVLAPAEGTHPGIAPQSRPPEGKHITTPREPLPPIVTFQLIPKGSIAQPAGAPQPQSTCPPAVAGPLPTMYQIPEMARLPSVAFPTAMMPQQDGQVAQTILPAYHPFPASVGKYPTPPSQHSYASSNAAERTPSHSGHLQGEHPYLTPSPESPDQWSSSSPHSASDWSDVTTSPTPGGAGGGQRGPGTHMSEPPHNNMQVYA
Sequence of Pro-neuregulin-1, membrane-bound isoform (Homo sapiens) (Q02297 whole entry, looked up, the tested form may be a part, canonical isoform): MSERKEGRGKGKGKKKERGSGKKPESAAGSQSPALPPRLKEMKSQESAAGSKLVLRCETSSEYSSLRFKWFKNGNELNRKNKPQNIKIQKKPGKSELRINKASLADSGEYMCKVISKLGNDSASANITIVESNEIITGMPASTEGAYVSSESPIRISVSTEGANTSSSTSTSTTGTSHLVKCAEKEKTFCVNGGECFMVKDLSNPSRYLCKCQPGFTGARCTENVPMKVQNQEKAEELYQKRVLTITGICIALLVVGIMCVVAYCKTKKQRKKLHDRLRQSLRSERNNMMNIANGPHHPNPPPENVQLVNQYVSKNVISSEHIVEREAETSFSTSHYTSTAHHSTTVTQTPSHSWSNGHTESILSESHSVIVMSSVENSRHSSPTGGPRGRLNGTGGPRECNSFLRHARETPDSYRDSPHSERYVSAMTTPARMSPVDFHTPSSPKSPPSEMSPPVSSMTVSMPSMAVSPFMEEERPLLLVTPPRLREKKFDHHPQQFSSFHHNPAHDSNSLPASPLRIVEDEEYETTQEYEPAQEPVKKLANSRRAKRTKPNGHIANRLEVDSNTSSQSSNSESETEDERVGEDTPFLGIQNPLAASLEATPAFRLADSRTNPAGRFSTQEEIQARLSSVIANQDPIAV

Structure (SMILES)	composite z-score [1]	composite z-score [2]	composite z-score [3]	composite z-score [4]	composite z-score [5]	composite z-score [6]	composite z-score [7]	z-score [8]	composite z-score [9]	composite z-score [10]
CO[C@H]1COC(=O)CC=C[C@H](C)COC(=O)[C@@H](OCc2ccccc2)C=C[C@@H]1C	-0.938	2.14	-0.317	-1.11	-1.49	0.311	0.958	0.236 (inactive)	-0.0875	-0.12
C=C(COC)/C(=C/C[C@@H](OC(C)=O)c1cccc(OCCO)c1)c1cc(C(=O)OC)ccc1OC	0.0462	0.361	-0.103	0.396	-0.0821	-0.582	0.597	-0.637 (inactive)	0.105	0.0274
C/C(=N\O)C(=O)NCCCCCNC(=O)OCc1ccccc1	-0.286	0.135	-0.0711	0.418	0.475	0.0391	0.619	0.725 (inactive)	0.271	-0.226
COc1cccc([C@@H]2[C@@H](C)CC[C@H]3C(=O)N(C)[C@@H](C(C)C)C(=O)N23)c1	-0.413	0.353	-0.174	0.391	0.188	0.0253	0.475	0.056 (inactive)	-0.0409	0.154
CO[C@@H]1COC(=O)[C@H](COCc2ccccc2)NC(=O)CC=C[C@@H](C)[C@H](OC)COC(=O)[C@H](COCc2ccccc2)NC(=O)CC=C[C@H]1C	-0.594	0.334	-0.138	-0.0596	0.0136	0.567	-0.618	-0.496 (inactive)	-0.0224	-0.0994
O=C1OCC=C[C@H]2OC34C=CCN(Cc5ccccc5)C(=O)[C@H]3N(CCCCCO)C(=O)[C@@H]4[C@@H]12 (stereo not given in full)	1.67	-0.0288	-0.187	-0.179	-1.38	1.13	0.631	0.443 (inactive)	-0.594	-0.216
CCCC[C@H]1OB(O)C[C@H]2C1=C(COC)C[C@H]1C(=O)N(Cc3ccccc3)C(=O)[C@H]12	-0.193	0.323	0.0644	0.3	0.908	0.173	-0.334	-0.788 (inactive)	0.633	0.124
Cc1ccc(S[C@]2(C(=O)NCCCN(C)C)CC(=O)N(Cc3ccccc3)[C@@H]2c2ccc(CO)cc2I)cc1	1.04	-1.08	-0.0785	-0.244	-0.189	1.39	0.727	-0.463 (inactive)	1.04	-0.427
C=C(C)[C@@H]1CC=C(C(O)C2C=CC3C(=O)NC(=O)C3N2Nc2ccccn2)CC1 (stereo not given in full)	0.541	1.27	0.0127	1.07	1.61	1.36	1.35	1.65 (inactive)	1.5	0.0524
CC(C)[Si]1(C(C)C)OCc2cc(C3CC3)nc(-c3ccccc3)c21	0.322	0.598	-0.119	-1.2	-1.27	-0.291	-0.531	-1.03 (inactive)	-0.135	-0.261
CCOC(=O)C[C@H]1[C@H](OC(=O)c2cc3ccccc3oc2=O)[C@@H](NC(=O)c2ccc3ccccc3c2)c2cc(OCCCO)ccc2N1C(=O)c1ccc2ccccc2n1	-0.522	0.128	-0.0336	1.11	1.09	0.384	1.03	-0.881 (inactive)	0.518	-0.0994
COCCOC(=O)N1C(=O)[C@@]2(c3cc(C#CCC(C(=O)OC)C(=O)OC)ccc31)[C@H](C(=O)N1CCN(c3ncccn3)CC1)[C@H]1C(=O)O[C@H](c3ccccc3)[C@H](c3ccccc3)N1[C@@H]2c1ccc(O)cc1	-0.0797	1.47	0.0051	0.579	1.08	1.07	1.2	-0.24 (inactive)	-0.304	0.0623
CC[C@H]1C2=C3C(CC[C@H]4C(OC)OC[C@](C)([C@@H]34)N(C(=O)OC(C)(C)C)C2)C(CO)C1CO (stereo not given in full)	1.21	0.896	0.181	0.366	1.65	1.32	1.13	-0.342 (inactive)	1.87	0.0053
C=CCC(OC(C)=O)[C@@H]1[C@@H](N(Cc2cccc3ccccc23)C(=O)c2ccc(C)cc2)c2cc(OCCCO)ccc2N1C(=O)c1ccc(-c2ccccc2)cc1 (stereo not given in full)	0.115	0.529	-0.0753	0.255	-0.169	0.0808	-0.173	-2.1 (inactive)	0.159	-0.335
CC(C)CN1C(=O)[C@@]2(Cc3ccccc31)c1ccccc1C(=O)N(C1CCCCC1)[C@H]2c1ccc(CO)cc1	0.523	-0.21	-0.172	-0.538	-1.08	-0.388	-0.0501	0.172 (inactive)	-0.382	-0.226
O=[N+]([O-])c1ccc(C[n+]2ccc3ccc(O)cc3c2)o1	-0.493	0.449	-0.146	0.169	0.37	1.49	1.11	0.468 (inactive)	0.147	-0.411
COCCOC(=O)N1C(=O)[C@@]2(c3ccccc31)[C@H](C(=O)N1CCc3cc(OC)c(OC)cc3C1)[C@H]1C(=O)O[C@H](c3ccccc3)[C@H](c3ccccc3)N1[C@@H]2c1ccccc1OCCO	0.221	0.409	-0.0009	0.66	0.809	0.607	1.04	-0.381 (inactive)	0.481	0.251

Structure (SMILES)	composite z-score [1]	composite z-score [2]	composite z-score [3]	composite z-score [4]	composite z-score [5]	composite z-score [6]	composite z-score [7]	z-score [8]	composite z-score [9]	composite z-score [10]
NC(=O)NCC#Cc1ccc2c(c1)[C@]1(C(=O)N2)[C@H](c2ccccc2OCCO)N2[C@H](c3ccccc3)[C@H](c3ccccc3)OC(=O)[C@H]2[C@@H]1C(=O)N1CCN(c2ncccn2)CC1	0.533	0.195	-0.0145	0.499	0.583	1.19	1.07	-0.112 (inactive)	0.315	-0.0994
Cc1ccc(S[C@]2(C(=O)O)CC(=O)N(Cc3cc(C(F)(F)F)cc(C(F)(F)F)c3)[C@@H]2c2ccc(CO)cc2I)cc1	0.793	0.0039	-0.103	0.002	-1.18	1.28	0.603	0.419 (inactive)	-0.292	0.0373
CC(C)NC(=O)[C@@]1(Cc2ccccc2I)c2ccccc2C(=O)N(C2CCCCC2)[C@H]1c1ccc(CO)cc1	-0.107	0.072	0.0402	0.87	1.18	1.86	1.38	-2.62 (inactive)	1.38	0.0505
C[C@@H]1CC[C@H]2C(=O)N3[C@@H](CC[C@@H](C)[C@@H]3c3cccc(N4CCOCC4)c3)C(=O)N2[C@H]1c1cccc(Br)c1	-0.0356	0.237	-0.108	0.528	0.263	0.942	0.987	-0.649 (inactive)	0.166	0.0373
COCCOC(=O)N1C(=O)[C@@]2(c3cc(C#CCCO)ccc31)[C@H](c1ccc(O)cc1)N1[C@H](c3ccccc3)[C@H](c3ccccc3)OC(=O)[C@H]1[C@@H]2C(=O)Nc1nc2ccccc2s1	-0.243	0.184	0.0644	0.892	1.25	0.227	1.15	-0.205 (inactive)	0.293	-0.16
C=CCC(OC(C)=O)[C@@H]1[C@@H](N(Cc2cc3ccccc3o2)C(=O)c2ccc(C)cc2)c2cc(OCCCO)ccc2N1C(=O)c1ccc2ccccc2n1 (stereo not given in full)	0.216	0.189	-0.187	0.394	0.191	-0.019	-0.323	-0.508 (inactive)	0.113	0.107
O=C(CS)NCCCCCNC(=O)[C@H]1C[C@H]2C(=O)N3CCC[C@H]3C(=O)N2[C@H]1c1ccc(O)cc1	0.305	0.0424	-0.0363	-0.267	-0.231	0.873	1.25	0.393 (inactive)	-0.339	0.0274
C=C(COC)C(=O)CC[C@H](OC(=O)c1ccccc1-c1ccccc1C(=O)O)c1cccc(OCCO)c1	-0.102	1.15	-0.103	0.24	0.0421	1.66	1.37	-3.97 (inactive)	-0.25	-0.0296
C=C(/C(=C/C[C@@H](OC(=O)c1ccncc1)c1ccc(CO)o1)c1cnc2ccccc2c1)C(C)C	0.358	0.522	-0.0767	1.02	1.52	1.15	1.04	-0.493 (inactive)	0.398	-0.0994
CC(=O)NCCCC[C@@H]1NC(=O)[C@@H]2C[C@H](C(=O)NCc3ccc(F)cc3)[C@H](c3cccc(OCCO)c3)N2C1=O	0.617	-0.0522	-0.0038	0.107	-0.417	1.39	1.36	0.967 (inactive)	-0.205	-0.0237
C=CC[C@@]1(C(=O)N2CCOCC2)N=C(c2ccc(OCCCO)cc2)O[C@@H]1c1ccccc1	-0.487	1.2	-0.117	0.351	0.369	1.12	1.08	-1.36 (inactive)	-0.298	-0.712
CCCC[C@@H]1C[C@H]1[C@@H](NC(=O)c1cccs1)c1ccc(Cl)cc1	0.521	-0.6	-0.141	-0.543	-1.45	-0.273	-0.669	0.902 (inactive)	-0.531	-0.0003
O=C(NCC(F)(F)F)[C@@H]1c2ccccc2C(=O)N(Cc2ccccc2Cl)[C@H]1c1ccc(CO)cc1	1.39	-0.338	-0.0964	-0.601	-1.37	-0.341	1.39	-1.3 (inactive)	0.214	-0.47
O=C(O)[C@@H]1Cc2c([nH]c3ccccc23)[C@@H](c2ccccc2)N1	-0.675	-0.15	-0.109	0.35	0.464	0.144	0.125	-0.608 (inactive)	0.084	-0.0522
CO[C@@H]1COC(=O)CC=C[C@@H](C)[C@H](OC)COC(=O)CC=C[C@H]1C	-0.762	1.22	-0.14	-0.228	-0.541	-0.503	-0.366	0.211 (inactive)	0.169	-0.16
CC(C)N1CC=CC23O[C@@H]4/C=C\CCCOC(=O)C4[C@H]2C(=O)N(CCO)[C@@H]3C1=O (stereo not given in full)	-0.0118	-0.158	-0.156	-0.958	-0.933	2.16	1.12	-0.469 (inactive)	-0.219	-0.257
